Compound activity: PubChem, National Center for Advancing Translational Sciences (NCATS)
Compounds with a hit are over-represented: about 8.3% of the library has one in this group of screens.
SW480 rerep = A quantitative high throughput screen for small molecules that induce DNA re-replication in SW480 colon adenocarcinoma cells; SW480 DNA re-replication, Hoechst DNA content imaging, 48 h; Potency, µM (titrated, usually from 46.1 µM), actives largely listed as activators; 1.8% of 340,000 active; also: nearly all actives have a fitted effect of over 55% in size
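DNA re-replication was detected as more nuclei of elevated Hoechst intensity after 48 hr exposure to compound (23 nL pinned per well of 250 cells).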
MCF10A rerep = A quantitative high throughput screen for small molecules that induce DNA re-replication in MCF 10a normal breast cells | MCF 10A DNA re-replication, Hoechst nuclear intensity, 48 h | Potency, µM (doses to about 46.1 µM), most hits filed as activators | 2.9% of 350,000 active; also: nearly all actives have a fitted effect of over 50% in size
Gal4-VP16 FLuc = VP16 counterscreen qHTS for inhibitors of ROR gamma transcriptional activity | Drosophila S2 Gal4-VP16 UAS-luciferase, luminescence, 20 h | Potency, µM (highest dose often 53.6 µM), usual class: inhibitors | 3.5% of 310,000 active;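 also: Gal4-VP16 expression switched on by copper sulfate through the metallothionein promoter; nearly all actives have a fitted effect of over 50% in size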
RORg inh = qHTS for inhibitors of ROR gamma transcriptional activity. Potency, µM (titrated, usually from 53.6 µM), usual class: inhibitors. Drosophila S2 Gal4-RORgamma UAS-luciferase reporter, 20 h. Nuclear receptor ROR-gamma (Mus musculus), P51450. 5.4% of 310,000 active; also: nearly all actives have a fitted effect of over 60% in size
Target sequence (P51450 whole entry, looked up, the tested form may be a part): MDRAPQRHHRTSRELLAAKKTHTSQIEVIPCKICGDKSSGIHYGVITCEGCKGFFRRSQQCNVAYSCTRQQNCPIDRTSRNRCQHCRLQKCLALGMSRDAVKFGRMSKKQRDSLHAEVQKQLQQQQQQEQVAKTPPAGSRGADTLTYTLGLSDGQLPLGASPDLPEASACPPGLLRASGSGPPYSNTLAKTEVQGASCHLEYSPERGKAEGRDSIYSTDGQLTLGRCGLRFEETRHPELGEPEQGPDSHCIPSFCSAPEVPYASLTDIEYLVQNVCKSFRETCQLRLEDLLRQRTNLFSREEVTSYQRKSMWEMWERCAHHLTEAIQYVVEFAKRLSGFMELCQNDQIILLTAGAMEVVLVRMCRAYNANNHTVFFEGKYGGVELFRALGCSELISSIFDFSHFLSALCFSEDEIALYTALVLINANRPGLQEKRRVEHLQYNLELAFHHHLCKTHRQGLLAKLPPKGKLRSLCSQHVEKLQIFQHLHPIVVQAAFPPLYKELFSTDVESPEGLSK
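Read-out: Photinus luciferase luminescence; inhibitors lower reporter signal. Insect Schneider cells with Gal4-ROR gamma fusion under metallothionein promoter, UAS reporter; 700 uM final copper sulfate induction, 20 hr, ambient temperature.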
Chronic BCR inh = qHTS Assay to Find Inhibitors of Chronic Active B-Cell Receptor Signaling. Potency, µM (highest dose often 46.1 µM), hits mostly inhibitors. ABC-DLBCL IkBa-CBG/CBR reporter, luminescence ratio, 4 h. 0.05% of 340,000 active; active = well fitted inhibition curve with a large enough effect in the signal ratio, with a control signal flat, not every such curve was filed as active; inconclusive = small, poorly fitted or top-dose-only effect, or effect the other way, or a change in a side signal; the % refers to the signal ratio
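Compounds up to 46 uM were incubated four hours with TMD8 cells whose green CBG68 luciferase is fused to IkappaBalpha; red CBR luminescence normalised the signal, and concentration-effect curves were fitted to fusion, red and ratio data.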
Giardia kill = Small Molecules that selectively kill Giardia lamblia: qHTS; Giardia lamblia trophozoite viability; activity change, % at 7.66 µM, hits read low; 0.15% of 340,000 active; AID 540267, 2011; in the data active = activity change below about -80%; inconclusive = between about -30% and that limit;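 also: parasites exposed to compound for two days anaerobically before the ATP read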
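ATP-content bioluminescence gauges trophozoite survival. Cells (100/well) receive compound and incubate anaerobically for 48 hrs at 37 deg C; detection reagent follows for 15-30 min at room temperature.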
Numbers stand for hits; . = inactive; ? = inconclusive; / = not tested or not shown; [ ] = dose if it differs, or a comment. Unless noted, calls follow the shape of the dose curve; as a rule, active = well fitted curve in the direction sought with a large enough effect; inconclusive = small, poorly fitted or top-dose-only effect, or another doubt; inactive = no such curve, though single readings can be large; an effect the other way counts as inactive or inconclusive.

SMILES | SW480 rerep | MCF10A rerep | Gal4-VP16 FLuc | RORg inh | Chronic BCR inh | Giardia kill
N#Cc1cnc(SCC(=O)Nc2ccccc2C(F)(F)F)nc1N | . | . | . | . | . | ?
COc1ccc(OC)c(NC(=O)CN2CCC(C(=O)c3ccc(C)cc3)CC2)c1 | . | 18µM | . | .[10 µM] | . | .
Cc1ccc(C#N)c(SCc2ccccc2F)n1 | ? | . | . | . | ? | .
CCOc1ccc(/C=N/OCC(=O)NC(c2ccccc2)c2ccccc2)cc1 | ? | ? | . | ? | . | .
Oc1ccc(/C=C/c2nc(-c3ccccc3O)n(-c3ccccc3)n2)cc1 | ? | 16µM | ? | ? | ? | .
COc1ccc(C)cc1N(C(=O)c1ccc(C#N)cc1)C1=NC(C)(C)CS1 | . | . | . | . | . | .
COc1ccc(/C=C/C(=O)NC(=S)NCc2ccccc2)cc1OC | 23µM | . | ? | 2.2µM | ? | .
CC1CCN(CC(=O)N2CCCc3c2c(=O)oc2ccc(OCc4ccccc4)cc32)CC1 | ? | 11µM | ? | ? | ? | .
CCOC(=O)c1cnc(-n2cc(C)cn2)nc1NCc1ccc2c(c1)OCO2 | . | . | ? | 12.6µM | . | .
N/C(=N\NC(=O)c1cccs1)c1cc2ccccc2oc1=O | . | . | 7.08µM | 7.08µM | ? | .
O=C(Nc1nc2c(s1)CN(Cc1ccccc1)CC2)c1cccc(S(=O)(=O)N2CCc3ccccc32)c1 | 16µM | 10µM | . | . | . | .
CC1CC(C)(C)NC(=S)N1CCCC(=O)N1CCN(c2ccc(F)cc2)CC1 (configuration not stated) | . | . | . | 10µM | . | .
O=C(COC(=O)CNC(=O)c1ccco1)Nc1ccccc1OC(F)F | . | . | . | . | . | .
Cc1ccccc1C(=O)NC(CC(C)C)C(=O)Nc1ccc(S(N)(=O)=O)cc1 (configuration not stated) | . | . | . | . | . | .
Cc1cc(=O)n2nc(N3CCCC3C(=O)Nc3cccc(Cl)c3C)sc2n1 (configuration not stated) | . | . | . | 15.8µM | . | .
CN(C)CCCNc1ncnc2oc(-c3ccccc3)c(-c3ccccc3)c12 | ? | ? | . | . | . | .
CN(Cc1nccs1)C(=O)c1cc(COc2cccc3cnccc23)on1 | . | ? | 13µM | . | . | .
COc1ccc(-c2c(C)n([O-])c(C)c(C)[n+]2=O)cc1OC | . | . | . | . | . | .
COc1ccc(S(=O)(=O)NCc2ccncc2)cc1NC(=O)c1ccc(Cl)cc1 | . | . | / | / | . | .
COc1ccc2c(-c3ccccc3)cc3nnnn3c2c1 | . | 2.6µM | . | . | ? | .
CCc1ccc(NC(=O)CC2C(=O)Nc3c2c(=O)n(C)c(=O)n3C)cc1 (configuration not stated) | . | . | . | . | . | .
Cc1cc[n+](CC(=O)c2ccc(NC(=O)c3ccccc3)cc2)cc1 | . | 1.3µM | . | . | . | .
CCN(CC)CCNC(=O)c1c(C)[nH]c(/C=C2\C(=O)Nc3ccc(F)cc32)c1C | . | . | . | .[10 µM] | / | /
N#Cc1ccc(C2=NC(C(F)(F)F)(C(F)(F)F)c3c(n(Cc4ccco4)c(=O)[nH]c3=O)N2)cc1 | . | . | ? | 13µM | ? | .
CC(=O)N(C)c1ccc(OCC(O)Cn2c(C)nc3ccccc32)cc1 (configuration not stated) | ? | . | 16µM | . | ? | .
SMILES | SW480 rerep | MCF10A rerep | Gal4-VP16 FLuc | RORg inh | Chronic BCR inh | Giardia kill
CCc1ccc(-c2cn(C3CCCCC3)c(=S)[nH]2)cc1 | . | ? | ? | 0.71µM | . | .
Cc1cc(NC(=O)CSc2nc3c(cc2C#N)CCC3)no1 | 15µM | ? | . | . | . | .
COc1cc(C2NC(=O)NC(c3ccccc3)=C2C(C)=O)cc(Cl)c1OCC(=O)O (configuration not stated) | . | . | . | . | ? | .
O=C(NCc1nnnn1-c1ccc(F)c(F)c1)c1ccc2c(c1)OCO2 | . | . | / | / | . | .
COc1ccc(Cc2nnc(NC(C)=O)s2)cc1 | . | . | . | . | . | .
C(#Cc1c(-c2ccsc2)sc2ccccc12)c1ccsc1 | . | ? | / | / | . | .
Cc1c(C)n2c(SCC(=O)Nc3cccc4ccccc34)nnc2[nH]c1=O | 23µM | . | / | / | ? | .
O=C(c1ccco1)N1CCC(c2nc3ccccc3[nH]2)CC1 | . | . | / | / | . | .
O=C(O)CCC1CCCC1 | / | / | . | . | / | /
COc1ccc2nc(NCCCO)[nH]c2c1 | . | . | . | . | . | .
CCNC(=S)N1CCC(C(=O)c2ccc(Cl)cc2)CC1 | . | . | . | . | . | .
CCOC(=O)N1CCN(C(=O)c2ccc3nc(-c4ccccc4)c(-c4ccccc4)nc3c2)CC1 | . | . | . | . | . | .
CCOc1cnn(-c2cc(Oc3ccc(C)cc3)ncn2)c(=O)c1Cl | . | . | . | . | . | .
CCN(CC)c1nc(-c2ccc(Cl)cc2)cc(C(F)(F)F)c1C#N | ? | 1.2µM | . | . | . | .
CC(C)CNC(=S)NC1CCCC1 | . | . | ? | 10µM | ? | .
Cc1ccc(NC(=O)CN2c3cccc4cccc(c34)S2(=O)=O)cc1 | . | ? | / | / | ? | .
CCOC(=O)c1ccc(NC(=O)C2COc3ccccc3O2)cc1 (configuration not stated) | . | ? | . | .[1.91 µM] | ? | .
CSc1ccccc1NC(=O)C(C)N(C)CC(=O)N1CCN(Cc2ccccc2)CC1 (configuration not stated) | . | . | / | / | / | .
S=C(Nc1cc(Cl)ccc1Oc1ccccc1)N1CCN(c2ccccn2)CC1 | . | ? | ? | 11µM | . | .
S=C(NCc1ccc2c(c1)OCO2)Nc1ccc2nsnc2c1 | . | . | ? | ? | . | .
c1cc2c3c(cccc3c1)C(N1CCCCCC1)=N2 | . | . | ? | 7.9µM | . | .
CCCN(Cc1ccccc1)C(=S)NC(=O)c1ccccc1[N+](=O)[O-] | . | . | 1µM | 0.35µM | . | .
O=c1nc(-c2ccccc2)nc(-c2ccccc2)[nH]1 | . | . | . | . | . | .
